Activity calls are given as the source filed them. The calls were made as follows: active = hit-call score of the fitted dose curve at least 0.9, where 1 is the maximum; inactive = score below 0.9.
Key:
[1] = APR_HepG2_NuclearSize_24hr: Apredica 24-hour HepG2 Assay for Nuclear Size (AID 2282907); conditions: high-content imaging, actives raise or lower the signal
Procedure, shortened: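 Read-out: nuclear diameter from Hoechst 33342 (2 ug/mL) imaging of fixed HepG2 cells, 20x, six fields/well. Compounds ran at 0.39–200 uM for 24 hr, 0.5% DMSO final. Gain or loss was fitted bidirectionally relative to the DMSO baseline.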

[2] = APR_HepG2_CellLoss_24hr: Apredica 24-hour HepG2 Assay for Cell Loss (AID 2282908); conditions: high-content imaging;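 as to AC50: fit in both directions so a hit may be cell loss or gain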
Procedure, shortened: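 Read-out: Hoechst 33342-stained nuclei counted by automated fluorescence imaging after formaldehyde fixation and Triton permeabilization. Ten concentrations, 0.39 to 200 uM, duplicate wells, 0.5% DMSO final. Gain or loss of signal fitted relative to DMSO baseline.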

[3] = APR_HepG2_MicrotubuleCSK_24hr: Apredica 24-hour HepG2 Assay for Microtubule CSK Stabilty (AID 2282909); conditions: HepG2 microtubule cytoskeleton imaging, actives raise or lower the signal
Procedure, shortened: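 Read-out: alpha-tubulin immunofluorescence intensity by automated high-content imaging of fixed HepG2 cells after 24 h compound treatment. Ten concentrations, 0.39 to 200 uM, in duplicate; DMSO 0.5% v/v. Taxol positive control; DMSO-normalized bidirectional curve fitting.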

[4] = APR_HepG2_MitoticArrest_24hr: Apredica 24-hour HepG2 Assay for Mitotic Arrest (AID 2282910); conditions: high-content imaging, actives raise or lower the signal
Procedure, shortened: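 Treatment lasted 24 hr in the human HepG2 line at 0.39–200 uM, solvent held at 0.5% DMSO. Fixed cells were stained with Hoechst 33342 and anti-phospho-histone H3, imaged at 20x, and analysed by gain- or loss-of-signal fitting against DMSO.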

[5] = APR_HepG2_MitoMembPot_24hr: Apredica 24-hour HepG2 Assay for Mitochondrial Membrane Potential (AID 2282911); conditions: imaging, actives raise or lower the signal
Procedure, shortened: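 Human hepatoma HepG2 cultures received ten compound concentrations up to 200 uM for 24 hr. Membrane-potential dye signal, captured by automated fluorescence microscopy, was scored for gain or loss against DMSO controls.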

[6] = APR_HepG2_MitoMass_24hr: Apredica 24-hour HepG2 Assay for Mitochondrial Mass (AID 2282912); conditions: high-content imaging, actives raise or lower the signal
Procedure, shortened: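 HepG2, 24 hr dosing, 10 concentrations 0.39–200 uM in duplicate, DMSO 0.5% final. MitoTracker Red CMXRos 250 nM, 30 min pre-fix; 3.7% formaldehyde fix. Imaging-based fluorescence intensity; gain/loss fit vs DMSO baseline.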

[7] = APR_HepG2_p53Act_24hr: Apredica 24-hour HepG2 Assay for p53 Activation (AID 2282913); conditions: high-content imaging, actives raise or lower the signal;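 also: p53 protein immunofluorescence averaged per cell in HepG2 with Hoechst nuclei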
Procedure, shortened: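 Automated fluorescence imaging quantifies p53 immunostaining in HepG2 cells after a 24 hr exposure (0.39–200 uM, duplicate, 0.5% DMSO). Nuclei are located by Hoechst 33342 staining.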

[8] = APR_HepG2_CellCycleArrest_72hr: Apredica 72-hour HepG2 Assay for Cell Cycle Arrest (AID 2282914); conditions: high-content imaging, actives raise or lower the signal
Procedure, shortened: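 Cell cycle arrest in HepG2 was scored from nuclear DNA content after 72 hr compound treatment (0.39–200 uM). Activity, either gain or loss, was fitted against the DMSO baseline.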

[9] = APR_HepG2_CellLoss_72hr: Apredica 72-hour HepG2 Assay for Cell Loss (AID 2282915); conditions: high-content imaging
Procedure, shortened: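 HepG2 cells were exposed for 72 hr to compounds at 0.39–200 uM (ten concentrations, duplicate) in 0.5% v/v final DMSO. Nuclei were stained with Hoechst 33342 after 3.7% formaldehyde fixation, imaged at 20x, and counted; fits bidirectional versus DMSO.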

[10] = APR_HepG2_P-H2AX_72hr: Apredica 72-hour HepG2 Assay for H2AX Phosphorylation (AID 2282916); conditions: imaging, actives raise or lower the signal;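 also: phospho-histone H2A.x immunostain intensity per cell marking DNA damage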
Procedure, shortened: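 Readout: phospho-H2A.x immunofluorescence (FITC secondary) plus Hoechst nuclear stain, high-content imaging at 20x, six fields/well. HepG2, 72 hr compound exposure, 0.39–200 uM, final DMSO 0.5% v/v. Gain or loss fitted relative to DMSO baseline.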

[11] = APR_HepG2_MitoMembPot_72hr: Apredica 72-hour HepG2 Assay for Mitochondrial Membrane Potential (AID 2282917); conditions: imaging, actives raise or lower the signal
Procedure, shortened: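 HepG2 cells exposed 72 h to compounds at 0.39–200 uM (0.5% v/v DMSO, duplicates); MitoTracker Red CMXRos 250 nM loaded 30 min before 3.7% formaldehyde fixation, imaged by HCS fluorescence. Bidirectional fit versus DMSO.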

[12] = APR_HepG2_MitoticArrest_72hr: Apredica 72-hour HepG2 Assay for Mitotic Arrest (AID 2282918); conditions: high-content imaging, actives raise or lower the signal
Procedure, shortened: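 Mitotic arrest in HepG2 is scored from phospho-histone H3 staining after 72 hr dosing across 0.39–200 uM, with DMSO at 0.5% v/v. Nuclei are identified by Hoechst 33342 and fluorescence intensity is quantified per cell.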

[13] = APR_HepG2_MicrotubuleCSK_72hr: Apredica 72-hour HepG2 Assay for Microtubule CSK Stabilty (AID 2282919); conditions: HepG2 microtubule cytoskeleton, high-content imaging, actives raise or lower the signal
Procedure, shortened: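 Ten-point dosing (0.39–200 uM, 0.5% DMSO) of HepG2 for 72 hr, with taxol as the cytoskeletal positive control. The cells were formaldehyde-fixed and then stained with alpha-tubulin/Cy5 and Hoechst. Imaging at 20x used a −2 um Z offset for tubulin.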

[14] = APR_HepG2_P-H2AX_24hr: Apredica 24-hour HepG2 Assay for H2AX Phosphorylation (AID 2282920); conditions: high-content imaging, actives raise or lower the signal
Procedure, shortened: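 Signal comes from a FITC-labeled secondary detecting phospho-histone H2A.x in fixed HepG2 cells, quantified by automated imaging at 20x. Dosing ran 24 hr across 0.39–200 uM with 0.5% v/v DMSO.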

[15] = APR_HepG2_StressKinase_72hr: Apredica 72-hour HepG2 Assay for Stress Kinase (AID 2282921); conditions: HepG2 stress kinase (phospho-c-Jun) imaging, actives raise or lower the signal
Procedure, shortened: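 Phospho-c-Jun immunofluorescence measured by high-content imaging at 20x, six fields per well; bidirectional curve fitting against DMSO as baseline. Dosing: 0.39–200 uM, 72 h, 0.5% DMSO final.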

[16] = APR_HepG2_StressKinase_24hr: Apredica 24-hour HepG2 Assay for Stress Kinase (AID 2282922); conditions: HepG2 stress kinase (phospho-c-Jun) imaging, actives raise or lower the signal
Procedure, shortened: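 After 24 hr compound treatment (up to 200 uM, final DMSO 0.5% v/v), HepG2 cells are fixed and multiplex-labeled; phospho-c-Jun intensity is captured by high-content fluorescence imaging and analyzed relative to DMSO.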

[17] = APR_HepG2_p53Act_72hr: Apredica 72-hour HepG2 Assay for p53 Activation (AID 2282923); conditions: high-content imaging, actives raise or lower the signal;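 also: average cellular p53 protein immunofluorescence intensity in HepG2 cells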
Procedure, shortened: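 Readout: p53 immunofluorescence quantified by automated high-content imaging at 20x, six fields per well, nuclei located via Hoechst. Dosing ran 72 hr over ten concentrations from 0.39 to 200 uM; bidirectional curve fitting against DMSO baseline.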

[18] = APR_HepG2_MitoMass_72hr: Apredica 72-hour HepG2 Assay for Mitochondrial Mass (AID 2282924); conditions: high-content imaging, actives raise or lower the signal;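 also: MitoTracker Red CMXRos stain intensity per cell imaged as mitochondrial mass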
Procedure, shortened: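 Steps: treat HepG2 72 hr (0.39–200 uM, duplicate wells); load MitoTracker Red CMXRos, 250 nM, 30 min; fix with 3.7% formaldehyde, permeabilise with 0.5% Triton X-100; capture images, nuclei via Hoechst 33342; fit bidirectionally against DMSO.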

[19] = APR_HepG2_NuclearSize_72hr: Apredica 72-hour HepG2 Assay for Nuclear Size (AID 2282925); conditions: high-content imaging, actives raise or lower the signal
Procedure, shortened: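 Compounds (0.39–200 uM, final DMSO 0.5%) were applied to HepG2 for 72 hr. Cells were then formaldehyde-fixed, permeabilized and labelled with Hoechst 33342. Nuclear diameter was quantified from six images per well.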

[20] = APR_HepG2_CellCycleArrest_24hr: Apredica 24-hour HepG2 Assay for Cell Cycle Arrest (AID 2282905); conditions: imaging, actives raise or lower the signal;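 also: cell cycle arrest scored as ratio of 2N to 4N nuclear DNA content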
Procedure, shortened: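 Readout: Hoechst 33342 nuclear DNA content by high-content fluorescent imaging, six images/well, 20x. Human HepG2 liver cells, 24 hr compound exposure, 0.39–200 uM, final DMSO 0.5% v/v. Gain or loss fitted relative to DMSO baseline.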

Measured: AC50

Clc1ccc(Cl)c(Cl)c1
not listed: [20]
inactive: all other assays above

Clc1ccc(C(c2ccc(Cl)cc2)C(Cl)Cl)cc1
inactive: [1] | [11] | [16] | [18] | [19]
active: [20] 100 µM | [2] 93.7 µM | [3] 156 µM | [4] 89.6 µM | [5] 63.9 µM | [6] 89.1 µM | [7] 107 µM | [9] 93.8 µM | [10] 104 µM | [12] 68.3 µM | [13] 156 µM | [14] 108 µM | [15] 114 µM | [17] 87.1 µM

CC(C)(C)OOC(=O)c1ccccc1
active: [1] 38.6 µM | [2] 33.3 µM | [3] 48.2 µM | [4] 20.5 µM | [5] 33.8 µM | [6] 34.1 µM | [7] 22.8 µM | [8] 21.8 µM | [9] 26.6 µM | [10] 35.1 µM | [11] 20.1 µM | [12] 23.1 µM | [14] 16.4 µM | [15] 50 µM | [17] 21.5 µM | [18] 54 µM
inactive: [13] | [16] | [19]

Nc1ccc([N+](=O)[O-])cc1
not listed: [20]
inactive: all other assays above

[O-][Cl+]O
active: [2] 70.7 µM | [3] 73.3 µM | [4] 93.6 µM | [5] 62.5 µM | [9] 97.5 µM | [14] 66.5 µM | [16] 110 µM | [19] 157 µM
not listed: [8]
inactive: all other assays above

O=C(Nc1ccccc1)c1ccccc1I
active: [20] 49.7 µM | [9] 61.8 µM
not listed: [7] | [8] | [17]
inactive: all other assays above

CCC[CH2][Sn]([Cl])([CH2]CCC)[CH2]CCC
inactive: [1] | [5] | [11] | [13] | [15] | [19]
active: [20] 100 µM | [2] 1.12 µM | [3] 0.908 µM | [4] 0.336 µM | [6] 100 µM | [7] 0.388 µM | [9] 0.574 µM | [10] 0.0111 µM | [12] 0.0382 µM | [14] 1.41 µM | [16] 3.39 µM | [17] 0.0297 µM | [18] 0.0466 µM

— PubChem BioAssay (EPA / NIEHS)
